In PubChem BioAssay AID538 (PCMD, 2006):
Out of some 62,000 compounds screened, about 100 (0.16%) were called active. The sample holds actives, similar compounds and a random draw of the others, so the mix is not that of the screen. A number with no mark means an inactive call.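 The calls were made as follows: active = inhibition above 20% in each of the two 10-compound mixture wells holding the compound; inactive = the rest.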

What follows are molecules tested against Complement C1s subcomponent (Homo sapiens) (UniProt P09871) (assay: human C1s inhibition by compound pools – biochemical, 10-compound mixtures, primary screen (AID 538;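 also: 0% = enzyme wells lacking compound mixture and 100% = no-enzyme blank wells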)). Details: purified C1s, fluorogenic AMC substrate, pooled mixtures; screened at 5 µM (by protocol).
Chain of Complement C1s subcomponent (Homo sapiens) (P09871 16-437 limits assumed): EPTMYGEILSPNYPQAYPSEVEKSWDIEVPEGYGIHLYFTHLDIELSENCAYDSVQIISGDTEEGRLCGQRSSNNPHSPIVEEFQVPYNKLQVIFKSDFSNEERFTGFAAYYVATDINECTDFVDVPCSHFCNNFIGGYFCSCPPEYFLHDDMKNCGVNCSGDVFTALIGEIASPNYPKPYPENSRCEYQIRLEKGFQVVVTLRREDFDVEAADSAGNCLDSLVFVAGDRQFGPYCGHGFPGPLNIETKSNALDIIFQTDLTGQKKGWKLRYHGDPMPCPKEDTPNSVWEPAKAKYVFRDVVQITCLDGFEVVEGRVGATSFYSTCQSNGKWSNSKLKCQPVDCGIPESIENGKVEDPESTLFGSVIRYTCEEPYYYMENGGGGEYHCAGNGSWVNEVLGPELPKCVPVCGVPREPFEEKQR
Chain of Complement C1s subcomponent (Homo sapiens) (P09871 438-688 limits assumed): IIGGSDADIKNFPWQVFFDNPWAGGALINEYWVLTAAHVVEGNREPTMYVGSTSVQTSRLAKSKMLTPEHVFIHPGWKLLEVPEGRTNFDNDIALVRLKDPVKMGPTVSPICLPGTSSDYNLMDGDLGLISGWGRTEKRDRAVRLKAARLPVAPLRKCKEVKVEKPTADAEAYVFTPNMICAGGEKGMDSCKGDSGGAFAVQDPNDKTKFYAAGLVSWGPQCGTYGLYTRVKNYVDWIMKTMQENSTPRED

SMILES	mean inhibition % of two 10-compound mixtures (hits give high values)
CN(C)CCCNc1c2c(c(C#N)c3nc4ccccc4n13)CCC2	11.8%
CCCOC(=O)C1=C(C)NC2=C(C(=O)C(C(=O)OC)C(C)C2)C1c1ccc(N(C)C)cc1 (stereo not drawn)	-5.72%
CCC(=O)Nc1cccc(NC(=O)CSc2nnnn2C2CCCC2)c1	2.81%
COC(=O)c1cccc(NC(=O)CN2CCC(NC(=O)c3cc(OC)c(OC)c(OC)c3)CC2)c1	-69.7%
COC(=O)c1ccc(NC(=O)CSc2nnc(-c3ccncc3)n2C)cc1	4.27%
CCCCc1cc(=O)oc2cc(C)cc(OCc3nn[nH]n3)c12	-6.89%
O=C1NC2(CCCCC2)N=C1c1ccccc1	2.35%
COc1ccccc1Nc1nc(N)nc(CN(C)C2CCCCC2)n1	-40.1%
CCCCCOC(=O)NCCOC(=O)Nc1ccc(C(=O)OCC)cc1	1.11%
C=CCn1c(SCc2csc(C)n2)nc2scc(-c3ccc(C)o3)c2c1=O	-5.96%
O=S1(=O)CCN2C(=N1)SC1=C2CCN(Cc2ccccc2)C1	15.2%
Cc1ccc(C(=O)N(CN2CCCC2=O)c2ccc(F)cc2)cc1	5.52%
CC(C)COC(=O)c1ccc(NC(=O)C2C3C=CC(C3)C2C(=O)O)cc1 (stereo not drawn)	-22.9%
CC(=O)Nc1ccc(NC(=O)CN2CCCC(C)C2)c(Cl)c1 (stereo not drawn)	8.18%
CCNC(=O)N1CCNC(=O)C1CC(=O)Nc1ccc(C(=O)OCC)cc1 (stereo not drawn)	-35.7%
COC(=O)COc1ccc2oc(=O)cc(C)c2c1	10.3%
COc1cccc(N2C(=O)CC(N3CCN(S(=O)(=O)c4ccccc4)CC3)C2=O)c1 (stereo not drawn)	-26.5%
OC(COc1cccc2ccccc12)CN1CCN(c2ccccn2)CC1 (stereo not drawn)	-2.25%
Cc1cccc(N2CCN(S(=O)(=O)c3ccc4c(c3)c(=O)n(C)c(=O)n4C)CC2C)c1 (stereo not drawn)	12.1%
CCN(CC)C(=O)CSc1nnc(-c2cnccn2)n1-c1ccc(C)cc1	14.1%
CCOC(=O)n1c(SCC(=O)N(CC)CC)nc2ccccc21	12.2%
Cc1ccc2c(c1)c1ncn(CCC3=CCCCC3)c(=O)c1n2C	2.97%
COc1cc2c(cc1OC)C(c1ccncc1)CC(=O)N2 (stereo not drawn)	-11.7%
CCOc1ccc(S(=O)(=O)N(CC(=O)O)c2ccccc2)cc1	-11.4%

SMILES	mean inhibition % of two 10-compound mixtures (hits give high values)
O=C(NCCCN1CCOCC1)c1cc(-c2ccc(Cl)cc2)on1	4.71%
O=C(O)COc1nsnc1N1CCOCC1	-1.36%
Cc1ccc(CNC(=O)C2CC(=O)N(C3CCCCCCC3)C2)cc1 (stereo not drawn)	-34.1%
c1cc(-c2nn[nH]n2)ccc1CN1CCCCC1	14.2%
CCOC(=O)CCC(=O)OCC(=O)NC(C)C1CC2CCC1C2 (stereo not drawn)	-1.13%
Cc1ccccc1-c1ccc(Nc2ccc(C(=O)N3CCOCC3)cc2)nn1	16%
COc1ccc(Cl)cc1NC(=O)c1oc(C)nc1C	-7.77%
N#Cc1cccc(NC(=O)CCC2CCCC2)c1	-2.16%
O=C1CC(c2ccccc2)CC(O)=C1C=NCCN1CCOCC1 (stereo not drawn)	17.3%
CCOC(=O)c1[nH]c2ccc(C)cc2c1N=C(C)N(C)C	-3.15%
CC(=O)N1CCN(C(=O)c2cccc(S(=O)(=O)Nc3ccc(C)cc3)c2)CC1	66.7% (active)
COC(=O)C(C)Sc1ccc2nnc(-c3cccc(F)c3)n2n1 (stereo not drawn)	-5.87%
CCOC(=O)C(CCOc1cccc(CC)c1)C(=O)OCC	-10.1%
Cc1ccccc1C(=O)NCCN=C1NS(=O)(=O)c2ccccc21	-24.8%
Cc1nc(C)c(C(=O)Nc2cccc(C)c2C)o1	22% (active)
CC1(C)CC(=O)C(C=NCCC2=CCCCC2)=C(O)C1	-0.72%
CCOC(=O)Cc1csc(NC(=O)CSc2nc(C)cc(=O)[nH]2)n1	-2.67%
CCCc1cc(=O)n2[nH]c(SCc3ccccc3)nc2n1	-2.75%
Cc1cc(C)cc(NC(=O)N2CCC(NC(=O)c3ccc(F)cc3)CC2)c1	3.5%
Clc1ccc(Cn2ncc3c(NCc4cccnc4)ncnc32)cc1	3.33%
COc1ccccc1NC1=NC2(CCCC2)N=C(N)N1	-18.3%
CCOc1ccc2nc(SC(CC)C(=O)Nc3cc(C)on3)sc2c1 (stereo not drawn)	2.46%
CCCCn1c(SCC(=O)NCC2CCCO2)nc2ccc(N3CCOCC3)cc2c1=O (stereo not drawn)	-11%
COC(=O)c1ccc(S(=O)(=O)c2ccc(C(=O)OC)s2)s1	-14%
